Tests used:
Assay in all cases: log2 ratio of Biotin-Ahx-Ub-VS probe labelling (fragment/DMSO); higher = less target engagement (more negative = stronger competition), active = hit call of the paper (q ≤ 0.05, log2 ratio ≤ -1)
Settings in all cases: compound concentration: 200 uM; treatment time: 3 h
USP34 = USP34 (UniProt Q70CQ2)
Outline: (§1)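 HEK293T lysate (495 µg per sample, in Tris/CHAPS/IGEPAL buffer with protease inhibitors) was exposed in triplicate for 3 h to fragment at 200 µM or to vehicle, then to Biotin-Ahx-Ub-VS at 0.5 µM final for 1 h. Labelled DUBs were enriched on NeutrAvidin, digested with LysC and trypsin, and analysed by diaPASEF LC-MS/MS. Spectronaut label-free quantities were normalised to the global median, and values are average log2 ratios of fragment over vehicle from an unpaired t-test. Only proteins with ≥2 unique peptides were used.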

USP36 = target: T1, USP36 (UniProt Q9P275)
T1 sequence (whole entry): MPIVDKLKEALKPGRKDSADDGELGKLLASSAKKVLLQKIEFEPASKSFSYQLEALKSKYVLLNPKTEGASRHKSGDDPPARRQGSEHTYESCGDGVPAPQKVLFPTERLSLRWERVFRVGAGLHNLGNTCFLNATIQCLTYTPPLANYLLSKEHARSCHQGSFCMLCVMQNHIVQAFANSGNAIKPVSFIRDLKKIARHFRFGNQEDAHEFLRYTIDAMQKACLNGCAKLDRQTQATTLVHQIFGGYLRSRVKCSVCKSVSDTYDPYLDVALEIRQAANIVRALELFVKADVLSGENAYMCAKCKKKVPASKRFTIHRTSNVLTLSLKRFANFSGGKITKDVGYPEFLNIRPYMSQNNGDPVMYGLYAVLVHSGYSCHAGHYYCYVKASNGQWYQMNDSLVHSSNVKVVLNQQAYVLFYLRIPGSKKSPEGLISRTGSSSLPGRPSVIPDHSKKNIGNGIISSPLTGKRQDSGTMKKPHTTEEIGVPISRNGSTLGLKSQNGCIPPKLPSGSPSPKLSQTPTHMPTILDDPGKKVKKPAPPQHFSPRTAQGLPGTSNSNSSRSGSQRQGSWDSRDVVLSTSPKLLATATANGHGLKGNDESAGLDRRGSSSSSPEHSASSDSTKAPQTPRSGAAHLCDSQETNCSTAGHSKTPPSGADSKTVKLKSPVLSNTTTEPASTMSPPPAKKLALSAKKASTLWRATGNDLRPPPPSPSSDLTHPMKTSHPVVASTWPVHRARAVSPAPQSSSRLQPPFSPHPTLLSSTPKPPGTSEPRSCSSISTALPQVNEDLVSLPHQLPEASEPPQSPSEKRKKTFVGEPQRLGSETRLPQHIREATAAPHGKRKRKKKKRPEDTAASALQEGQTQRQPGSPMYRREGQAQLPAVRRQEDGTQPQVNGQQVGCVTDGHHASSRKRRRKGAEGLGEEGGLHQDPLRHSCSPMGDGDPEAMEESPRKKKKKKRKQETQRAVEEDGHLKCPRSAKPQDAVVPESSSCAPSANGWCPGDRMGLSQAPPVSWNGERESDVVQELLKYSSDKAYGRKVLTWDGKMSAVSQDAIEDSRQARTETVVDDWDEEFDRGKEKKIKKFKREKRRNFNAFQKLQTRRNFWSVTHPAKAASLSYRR
Outline: as §1

USP38 = target: T2, USP38 (UniProt Q8NB14)
T2 sequence (whole entry): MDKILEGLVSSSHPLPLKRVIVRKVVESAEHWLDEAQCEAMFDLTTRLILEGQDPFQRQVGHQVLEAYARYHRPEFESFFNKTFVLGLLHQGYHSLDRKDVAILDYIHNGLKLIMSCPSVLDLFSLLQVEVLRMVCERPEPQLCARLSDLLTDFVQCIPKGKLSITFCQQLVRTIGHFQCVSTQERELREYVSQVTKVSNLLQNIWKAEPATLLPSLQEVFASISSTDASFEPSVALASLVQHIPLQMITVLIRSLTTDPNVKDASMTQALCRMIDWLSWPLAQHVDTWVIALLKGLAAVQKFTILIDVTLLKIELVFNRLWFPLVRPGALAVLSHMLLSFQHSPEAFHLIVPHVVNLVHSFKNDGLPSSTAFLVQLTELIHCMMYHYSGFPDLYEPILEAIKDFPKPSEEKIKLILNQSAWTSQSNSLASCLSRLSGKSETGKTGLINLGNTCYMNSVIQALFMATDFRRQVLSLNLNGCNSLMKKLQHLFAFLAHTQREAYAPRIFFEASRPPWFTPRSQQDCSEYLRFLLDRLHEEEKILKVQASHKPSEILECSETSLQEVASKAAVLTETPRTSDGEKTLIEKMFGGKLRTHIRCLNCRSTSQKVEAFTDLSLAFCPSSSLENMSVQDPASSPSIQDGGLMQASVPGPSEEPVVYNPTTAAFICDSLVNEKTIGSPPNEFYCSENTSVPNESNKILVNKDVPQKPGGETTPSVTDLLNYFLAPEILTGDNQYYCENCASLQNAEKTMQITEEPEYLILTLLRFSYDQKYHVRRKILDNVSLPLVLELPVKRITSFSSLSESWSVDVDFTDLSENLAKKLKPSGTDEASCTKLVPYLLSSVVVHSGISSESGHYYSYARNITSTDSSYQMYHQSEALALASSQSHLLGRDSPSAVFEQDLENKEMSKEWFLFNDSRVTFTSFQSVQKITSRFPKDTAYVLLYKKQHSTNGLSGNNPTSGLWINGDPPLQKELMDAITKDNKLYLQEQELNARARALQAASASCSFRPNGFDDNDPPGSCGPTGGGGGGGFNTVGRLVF
Outline: as §1

USP39 = target: T3, USP39 (UniProt Q53GS9)
T3 sequence (whole entry): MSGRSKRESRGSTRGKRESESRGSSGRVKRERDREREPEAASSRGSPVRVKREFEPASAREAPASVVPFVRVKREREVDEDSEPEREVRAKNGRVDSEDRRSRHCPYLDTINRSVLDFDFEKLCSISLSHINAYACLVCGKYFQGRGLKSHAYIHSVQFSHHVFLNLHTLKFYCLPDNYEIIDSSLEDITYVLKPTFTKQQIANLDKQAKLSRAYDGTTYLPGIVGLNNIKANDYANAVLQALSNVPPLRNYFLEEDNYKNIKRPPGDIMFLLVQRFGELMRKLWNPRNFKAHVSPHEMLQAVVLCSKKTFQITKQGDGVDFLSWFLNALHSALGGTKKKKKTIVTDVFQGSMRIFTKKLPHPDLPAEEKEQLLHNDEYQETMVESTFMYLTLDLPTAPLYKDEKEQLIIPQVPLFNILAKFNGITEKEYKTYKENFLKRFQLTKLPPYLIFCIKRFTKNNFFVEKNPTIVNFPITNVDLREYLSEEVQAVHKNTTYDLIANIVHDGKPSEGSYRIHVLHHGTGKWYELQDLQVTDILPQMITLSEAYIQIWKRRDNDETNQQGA
Outline: as §1

USP4 = target: T4, USP4 (UniProt Q13107)
T4 sequence (whole entry): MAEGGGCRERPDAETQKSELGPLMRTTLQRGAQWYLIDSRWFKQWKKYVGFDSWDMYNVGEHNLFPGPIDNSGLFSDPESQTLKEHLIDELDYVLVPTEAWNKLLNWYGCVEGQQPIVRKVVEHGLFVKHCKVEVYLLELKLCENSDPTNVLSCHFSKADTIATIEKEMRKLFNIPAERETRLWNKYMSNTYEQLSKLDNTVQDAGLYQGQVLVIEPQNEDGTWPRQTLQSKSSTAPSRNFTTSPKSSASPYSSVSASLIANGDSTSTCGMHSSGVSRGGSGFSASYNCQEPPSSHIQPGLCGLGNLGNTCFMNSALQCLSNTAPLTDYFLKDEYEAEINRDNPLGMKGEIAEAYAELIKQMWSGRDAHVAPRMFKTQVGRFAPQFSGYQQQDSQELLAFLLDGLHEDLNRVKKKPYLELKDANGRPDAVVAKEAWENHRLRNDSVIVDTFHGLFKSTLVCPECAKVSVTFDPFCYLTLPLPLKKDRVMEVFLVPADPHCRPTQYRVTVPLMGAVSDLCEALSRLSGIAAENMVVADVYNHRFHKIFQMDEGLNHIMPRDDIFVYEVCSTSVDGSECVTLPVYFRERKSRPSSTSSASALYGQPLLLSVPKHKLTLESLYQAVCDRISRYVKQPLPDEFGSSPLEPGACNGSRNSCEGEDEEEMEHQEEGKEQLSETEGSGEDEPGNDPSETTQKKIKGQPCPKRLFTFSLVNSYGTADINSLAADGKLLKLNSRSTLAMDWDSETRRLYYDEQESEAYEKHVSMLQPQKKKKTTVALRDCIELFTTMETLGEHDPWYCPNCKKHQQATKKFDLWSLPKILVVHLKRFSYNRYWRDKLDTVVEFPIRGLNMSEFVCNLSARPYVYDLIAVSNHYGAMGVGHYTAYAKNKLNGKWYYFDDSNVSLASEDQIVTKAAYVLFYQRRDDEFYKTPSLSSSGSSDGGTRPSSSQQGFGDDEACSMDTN
Outline: as §1

Measured: log2 ratio of Biotin-Ahx-Ub-VS probe labelling

Sequence of USP34 (Q70CQ2 whole entry, the tested form may be a part): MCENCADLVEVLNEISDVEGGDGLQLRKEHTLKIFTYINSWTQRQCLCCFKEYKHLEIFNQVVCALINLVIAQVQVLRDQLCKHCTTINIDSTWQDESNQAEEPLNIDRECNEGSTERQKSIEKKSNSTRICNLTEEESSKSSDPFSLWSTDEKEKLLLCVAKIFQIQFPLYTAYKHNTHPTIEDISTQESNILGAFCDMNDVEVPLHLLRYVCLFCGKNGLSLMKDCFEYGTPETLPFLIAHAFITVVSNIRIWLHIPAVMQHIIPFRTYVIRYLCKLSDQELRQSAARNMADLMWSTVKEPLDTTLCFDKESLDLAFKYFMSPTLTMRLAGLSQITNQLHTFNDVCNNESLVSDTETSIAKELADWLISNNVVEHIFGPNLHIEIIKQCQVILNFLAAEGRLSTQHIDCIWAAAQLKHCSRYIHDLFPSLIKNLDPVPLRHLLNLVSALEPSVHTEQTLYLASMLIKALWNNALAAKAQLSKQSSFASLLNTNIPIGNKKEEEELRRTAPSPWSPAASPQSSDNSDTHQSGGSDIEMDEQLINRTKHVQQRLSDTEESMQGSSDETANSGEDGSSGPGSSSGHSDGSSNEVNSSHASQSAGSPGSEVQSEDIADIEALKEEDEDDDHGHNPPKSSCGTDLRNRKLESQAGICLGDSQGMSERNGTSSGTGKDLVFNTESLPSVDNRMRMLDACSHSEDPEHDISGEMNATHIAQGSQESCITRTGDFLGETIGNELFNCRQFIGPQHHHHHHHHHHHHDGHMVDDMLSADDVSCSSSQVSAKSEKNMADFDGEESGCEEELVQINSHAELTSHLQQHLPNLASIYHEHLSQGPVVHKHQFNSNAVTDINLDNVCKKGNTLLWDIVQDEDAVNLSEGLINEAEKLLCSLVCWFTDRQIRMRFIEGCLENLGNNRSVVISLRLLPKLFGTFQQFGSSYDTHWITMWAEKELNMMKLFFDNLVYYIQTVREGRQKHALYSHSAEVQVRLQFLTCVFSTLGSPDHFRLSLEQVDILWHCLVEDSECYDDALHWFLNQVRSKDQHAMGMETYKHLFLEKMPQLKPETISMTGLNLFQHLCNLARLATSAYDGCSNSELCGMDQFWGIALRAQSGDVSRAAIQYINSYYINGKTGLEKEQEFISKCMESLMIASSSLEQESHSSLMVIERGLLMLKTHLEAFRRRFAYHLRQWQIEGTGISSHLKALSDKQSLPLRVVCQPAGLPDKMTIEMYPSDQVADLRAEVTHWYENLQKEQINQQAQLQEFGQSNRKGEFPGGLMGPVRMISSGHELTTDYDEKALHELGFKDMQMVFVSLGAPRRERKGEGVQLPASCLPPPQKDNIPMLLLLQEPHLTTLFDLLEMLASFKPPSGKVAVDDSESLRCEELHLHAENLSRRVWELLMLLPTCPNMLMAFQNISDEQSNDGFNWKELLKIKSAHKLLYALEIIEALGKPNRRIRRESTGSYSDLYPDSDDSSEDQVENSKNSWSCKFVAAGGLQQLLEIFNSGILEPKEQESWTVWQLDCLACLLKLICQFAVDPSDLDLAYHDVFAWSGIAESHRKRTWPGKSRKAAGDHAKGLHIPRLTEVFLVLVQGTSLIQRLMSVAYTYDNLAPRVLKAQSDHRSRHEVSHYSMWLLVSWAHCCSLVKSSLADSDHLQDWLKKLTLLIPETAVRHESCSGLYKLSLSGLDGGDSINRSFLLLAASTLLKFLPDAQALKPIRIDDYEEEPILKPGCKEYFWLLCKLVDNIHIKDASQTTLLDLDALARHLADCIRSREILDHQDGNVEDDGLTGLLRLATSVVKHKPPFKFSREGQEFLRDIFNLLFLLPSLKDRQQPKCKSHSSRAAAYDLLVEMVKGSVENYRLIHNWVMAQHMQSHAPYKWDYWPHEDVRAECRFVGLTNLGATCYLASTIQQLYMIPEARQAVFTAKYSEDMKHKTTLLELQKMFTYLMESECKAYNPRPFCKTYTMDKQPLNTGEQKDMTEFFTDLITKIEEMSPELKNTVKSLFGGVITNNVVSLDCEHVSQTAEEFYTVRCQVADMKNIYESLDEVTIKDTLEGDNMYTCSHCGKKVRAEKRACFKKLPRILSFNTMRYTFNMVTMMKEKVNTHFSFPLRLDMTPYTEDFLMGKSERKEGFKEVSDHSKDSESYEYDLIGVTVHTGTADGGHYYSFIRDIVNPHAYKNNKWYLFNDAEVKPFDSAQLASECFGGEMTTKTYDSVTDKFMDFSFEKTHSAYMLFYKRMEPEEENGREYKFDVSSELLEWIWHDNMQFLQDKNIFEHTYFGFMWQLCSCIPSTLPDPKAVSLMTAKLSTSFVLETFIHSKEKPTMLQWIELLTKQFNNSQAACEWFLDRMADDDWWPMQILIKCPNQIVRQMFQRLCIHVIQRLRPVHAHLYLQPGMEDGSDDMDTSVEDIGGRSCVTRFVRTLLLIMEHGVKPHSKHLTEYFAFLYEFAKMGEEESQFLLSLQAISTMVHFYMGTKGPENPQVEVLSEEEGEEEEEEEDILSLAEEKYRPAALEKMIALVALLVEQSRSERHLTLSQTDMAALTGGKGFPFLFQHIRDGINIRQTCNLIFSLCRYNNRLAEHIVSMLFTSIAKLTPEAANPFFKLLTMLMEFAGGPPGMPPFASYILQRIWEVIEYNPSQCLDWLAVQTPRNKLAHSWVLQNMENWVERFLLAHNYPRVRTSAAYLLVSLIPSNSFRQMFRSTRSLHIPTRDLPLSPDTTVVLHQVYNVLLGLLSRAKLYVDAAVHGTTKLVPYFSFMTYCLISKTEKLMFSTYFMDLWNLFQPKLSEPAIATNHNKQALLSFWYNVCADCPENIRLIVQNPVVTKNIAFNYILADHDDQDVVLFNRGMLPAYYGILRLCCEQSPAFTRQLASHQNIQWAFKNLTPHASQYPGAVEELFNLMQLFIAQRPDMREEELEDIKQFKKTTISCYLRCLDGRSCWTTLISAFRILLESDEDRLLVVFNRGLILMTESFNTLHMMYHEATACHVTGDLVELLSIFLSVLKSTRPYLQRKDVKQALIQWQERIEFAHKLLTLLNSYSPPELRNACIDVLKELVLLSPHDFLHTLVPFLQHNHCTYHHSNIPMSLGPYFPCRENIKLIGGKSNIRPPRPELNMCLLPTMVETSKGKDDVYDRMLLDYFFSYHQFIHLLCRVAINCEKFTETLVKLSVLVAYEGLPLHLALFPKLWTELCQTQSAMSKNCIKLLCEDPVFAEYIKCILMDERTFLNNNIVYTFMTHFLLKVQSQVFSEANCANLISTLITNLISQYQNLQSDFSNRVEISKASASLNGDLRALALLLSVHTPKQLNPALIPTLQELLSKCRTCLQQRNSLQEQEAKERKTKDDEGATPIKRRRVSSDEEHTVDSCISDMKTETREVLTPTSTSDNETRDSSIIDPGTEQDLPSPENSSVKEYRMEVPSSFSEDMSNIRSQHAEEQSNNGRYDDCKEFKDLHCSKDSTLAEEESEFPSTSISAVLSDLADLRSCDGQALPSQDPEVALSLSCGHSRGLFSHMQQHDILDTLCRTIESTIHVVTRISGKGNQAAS

Cc1n[nH]c2c1CN(C(=O)CCl)CC2
inactive: USP34 -0.404 | USP36 -0.284 | USP38 -0.715 | USP39 0.183 | USP4 -0.888

Reference: the supplement of paper PMC11732987, “Enantioselective OTUD7B fragment discovery through chemoproteomics screening and high-throughput optimisation” (Communications Chemistry, 2025)
